CHX counter – Cycloheximide Counterscreen for Small Molecule Inhibitors of Shiga Toxin; cell reporter, cycloheximide protein synthesis inhibition counterscreen; max response, %; actives 12% (n = 300,000); AID 2314, 2010; in the data active means max response mostly above about 13%, no sharp cut-off; inactive means mostly below about 14%; further: read at 38.3 µM for the half of the compounds with a filed dose; 0% is about no effect
LmPK inh – qHTS Assay for Inhibitors of Leishmania Mexicana Pyruvate Kinase (LmPK); purified LmPK, Kinase-Glo ATP luminescence, 1 h; AID 1721, 2009; Potency, µM (series often up to 57.5 µM), inactives show top-dose activity change, negative = inhibition, actives largely listed as inhibitors; Q27686; actives 0.37% (n = 290,000); further: potency means the concentration at half of the fitted maximal effect; on the % scale 0 is the no-effect control and ±100 the full control effect
Target sequence (Q27686 whole entry, looked up): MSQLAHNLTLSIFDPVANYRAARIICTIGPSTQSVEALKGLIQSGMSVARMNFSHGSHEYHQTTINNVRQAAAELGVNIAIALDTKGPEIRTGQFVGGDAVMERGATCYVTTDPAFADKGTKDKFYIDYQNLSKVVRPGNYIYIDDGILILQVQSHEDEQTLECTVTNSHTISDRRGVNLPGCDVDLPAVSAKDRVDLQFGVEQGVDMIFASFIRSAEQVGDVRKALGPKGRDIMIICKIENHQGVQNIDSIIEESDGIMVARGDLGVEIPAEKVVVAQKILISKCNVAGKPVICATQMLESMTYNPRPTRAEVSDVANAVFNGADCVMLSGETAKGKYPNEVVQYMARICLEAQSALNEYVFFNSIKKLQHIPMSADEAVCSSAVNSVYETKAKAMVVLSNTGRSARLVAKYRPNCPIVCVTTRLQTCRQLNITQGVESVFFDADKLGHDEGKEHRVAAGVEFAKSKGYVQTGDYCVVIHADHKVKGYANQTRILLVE
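ATP generated from ADP (0.1 mM) and PEP (0.5 mM) by 0.1 nM LmPK over 1 h at room temperature (pH 7.2 imidazole buffer) was detected by coupled luciferase luminescence. Values were normalized to uninhibited and no-enzyme wells.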
Shiga inhibitor – A qHTS for Small Molecule Inhibitors of Shiga Toxin; Vero cells, Shiga toxin protein synthesis inhibition reporter; inhibition, % at 38.7 µM; actives 9.2% (n = 290,000); in the data active means inhibition mostly above about 28%, no sharp cut-off; inactive means mostly below about 43%; further: 0% is about no effect
RE007 growth inh – qHTS Assay for Inhibitors of the HIV-1 protein Vpr. S. pombe RE007 Vpr strain, BacTiter-Glo ATP luminescence, 24 h. Potency, µM (highest dose often 92.2 µM), without a hit: at the top dose activity change, negative = less growth, hits mostly inhibitors. actives 0.21% (n = 360,000); active means well fitted falling curve with a large enough effect; inconclusive means small, poorly fitted or top-dose-only effect; inactive means no such curve, though single readings can be large or run the other way; further: potency means the concentration at half of the fitted maximal effect; on the % scale 0 is the no-effect control and ±100 the full control effect; nearly all actives have a fitted effect of over 50% in size
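Fission yeast RE007 carrying one integrated HIV-1 vpr copy, seeded at OD 0.01 in PMG+AL medium with 23 nL pinned compound. Grown 24 h at 30 degrees; viability read by BacTiter-Glo luminescence after 5 min.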
FBPA Giardia inh – qHTS Assay for Inhibitors of Fructose-1,6-bisphosphate Aldolase from Giardia Lamblia; Potency, µM (top dose mostly 59.6 µM), for inactives: at the top dose activity, negative = inhibition, usual class: inhibitors; purified Giardia FBPA; actives 0.71% (n = 290,000); A8B2U2; further: potency means the concentration at half of the fitted maximal effect; on the % scale 0 is the no-effect control and ±100 the full control effect; nearly all actives have a fitted effect of over 55% in size
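40 nM FBPA preincubated 10 min at RT with compound (up to 57.5 uM final), then substrate plus GAPDH/TPI/NAD/arsenate coupling and diaphorase/resazurin added. Fluorescence read after 20 min at RT, 525/598 nm.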
TbPYK inhibitor – qHTS of Trypanosoma Brucei Inhibitors | pyruvate kinase (Trypanosoma brucei), Q57TT1 | TbPYK enzyme, Kinase-Glo Plus ATP luminescence, 45 min | Potency, µM (titrated, usually from 76.8 µM), for the others: at the top dose activity, negative = inhibition, usual class: inhibitors | actives 0.12% (n = 410,000); further: potency means the concentration at half of the fitted maximal effect; on the % scale 0 is the no-effect control and ±100 the full control effect; nearly all actives have a fitted effect of over 50% in size
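Luminescence from Kinase-Glo Plus, added after a 45-minute room-temperature reaction, served as the end-point read-out. The enzyme and substrate were preincubated with compound before ADP (130 uM final) initiated turnover. Concentration-effect curves came from normalized qHTS data.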
The depositor's hits bear a star; ? = inconclusive; . = not tested or not shown; [ ] = remark or other dose. This is one part of a sample in which hits are shown more often than they occur. Unless noted, the call rests on the fitted dose curve; in most records, active means well fitted curve in the direction sought with a large enough effect; inconclusive means small, poorly fitted or top-dose-only effect, or another doubt; inactive means no such curve, though single readings can be large; an effect the other way counts as inactive or inconclusive.

SMILES	CHX counter	LmPK inh	Shiga inhibitor	RE007 growth inh	FBPA Giardia inh	TbPYK inhibitor
C/C(=N\NC(=O)c1c[nH]c2ccccc12)c1ccc(C)s1	25*	-4%	38	3%	0%	0%
O=C(CN1CCN(S(=O)(=O)c2ccc(Br)cc2)CC1)N/N=C/c1ccccc1C(=O)O	-5	1%	11	2%	.	9%
COc1ccc(-c2cc(CCCC(=O)NCc3ccccn3)no2)cc1	34*	1%	21	7%	-6%	-1%
CSCc1ccc(C(=O)NC(C)c2ccc(-n3ccnc3)cc2)cc1 (centres undefined)	18*	-8%	16	-6%	.	-5%
COc1ccc(-c2cc3nc(-c4ccccc4)cc(C(F)(F)F)n3n2)cc1	.	.	.	.	.	22%
O=C(CCC(=O)c1ccc(F)cc1)Nc1ccccc1Cl	17	2%	36*	-10%	3%	2%
CCc1ccc(NC(=O)N2CCN(c3nnc(C)c4c(C)n(-c5ccc(Cl)cc5)nc34)CC2)cc1	.	.	.	.	.	-1%
O=C(NCc1ccccc1F)c1ccc2c(c1)OCO2	24	-2%	55	6%	-1%	-3%
COc1ccc(C=Cc2ccc3ccccc3n2)c(OC)c1	.	.	.	?	.	-20%
Cc1ccc(NC(=O)COc2ccc3c(c2)OCO3)c(Cl)c1	.	.	.	-7%	.	-3%
COc1ccc(N)c2c1C(=O)c1ccccc1C2=O	51*	?	60*	?	-9%	-11%
COc1cc2c(cc1OC)C(c1cccs1)N(C(=O)c1cccc(S(=O)(=O)N(C)C)c1)CC2 (centres undefined)	-2	3%	-13	-1%	-15%	-4%
COc1ccc(N/N=C/c2c(C(=O)O)ccc3ccccc23)cc1	22*	1%	27*	-6%	-11%	13%
Cc1cc(/C=C(\C#N)C(=O)Nc2ccccc2)c(C)n1-c1ccc(C(=O)O)cc1	1	5%	11	10%	-1%	-1%
O=C(CCc1nnc(CCc2c[nH]c3ccccc23)o1)NC1CCC1	53*	-2%	180*	-9%	2%	-26%
Cn1nc2c3ccccc3n(Cc3ccccc3)c2nc1=S	41*	1%	121*	2%	6%	-3%
COc1cccc(CCNC(=O)c2cnc3sc(N4CCOCC4)nn3c2=O)c1	.	.	.	.	.	3%
O=C(Nc1ccc(Cl)cc1)N1CC1	.	.	.	-5%	.	-6%
COC(=O)[C@H](Cc1ccccc1)NC(=O)O[C@@H]1C(=O)c2cc(OC)ccc2O[C@H]1c1cccc(OC)c1	.	.	.	.	-1%	.
COC(=O)c1ccc(CN(C)S(=O)(=O)c2cccs2)cc1	56*	7%	76*	32%	3%	-2%
COc1ccc(-c2cc(=O)c3cc(C)ccc3[nH]2)cc1	35*	-8%	53*	-18%	-4%[89.2 µM]	-3%
O=C(CSc1cccc[n+]1[O-])c1ccccc1Br	12	4%	22	22µM*	-10%	2%
COc1ccc(C(=O)Nc2nnc(SCC(=O)NC3CC3)s2)cc1	39*	-4%	51*	9%	-3%	2%
CCC(C(=O)NC1CCC(C)CC1)n1nc(C)c2sc3ccccc3c2c1=O (centres undefined)	.	.	.	.	.	2%
COC(=O)/C(C#N)=C1/C=Cc2ccccc2N1	34*	0%	68*	3%	4%	-6%
SMILES	CHX counter	LmPK inh	Shiga inhibitor	RE007 growth inh	FBPA Giardia inh	TbPYK inhibitor
CSc1nc2ccc(NC(=O)C3=NNC(=O)CC3)cc2s1	16*	-3%	47	11%	-6%	2%
O=C(NC(=S)NCCc1ccccn1)c1ccco1	23*	-2%	26	80%	-9%	-12%
O=C(COC(=O)c1cccs1)NC12CC3CC(CC(C3)C1)C2	29*	4%	68	11%	-5%	-10%
CCCCc1c(C)nn(-c2nnc3c4ccccc4n(C)c3n2)c1C	21*	1%	49*	-6%	9%	0%
O=S(=O)(Nc1ccn(-c2ccccc2)n1)c1ccc(Br)cc1	16*	-2%	42	6%	-4%	-23%
c1csc(-c2csc(-c3cccs3)n2)c1	30*	-11%	118*	-25%	-6%	1%
COc1cc2ccccc2cc1C(=O)Nc1cccc(-c2nc3cc(C)c(C)cc3o2)c1C	.	.	.	.	.	-3%
CC(/C=N/NC(=O)c1nnn(-c2nonc2N)c1C(C)C)=C\c1ccccc1	29*	1%	92	-14%	-1%	0%
O=C(Nc1ccc(N2CCOCC2)cc1)c1ccc(Cl)nc1	-1	-11%	-13	3%	0%	-9%
Cc1cc(N(C)C)c(C#N)c(NCc2ccccc2)n1	-4	1%	22	-4%	-4%	-11%
CCN(C(=O)Nc1cccc(Cl)c1)c1ccccc1	-2	-2%	-5	4%	1%	-5%
Cc1cc(C)c(C(=O)CN2C(=O)NC3(CCCCCC3)C2=O)cc1C	53*	-1%	41*	12%	2%	3%
O=C(CN1C(=O)c2ccccc2C1=O)OCC(=O)c1ccccc1	.	.	.	-7%	.	-22%
Cc1ccc(N/C=C(/C#N)c2ccsc2)cc1C	42*	1%	87*	1%	-26%	1%
COc1ccc(/C=C2/C(=N)N3N=C(CC(=O)N4CCCC4)SC3=NC2=O)cc1OC	-4	11%	-6	11%	?	3%
O=C(c1ccc(Br)s1)N1CCc2ccccc2C1	49*	-5%	152*	5%	.	4%
CCC(=O)Nc1cccc(NC(=O)c2cc3ccccc3o2)c1	45*	?	100*	36%	-10%	1%
Cn1c(-c2ccccc2)cc2c3no[n+]([O-])c3ccc21	27*	5%	68*	-11%	1%	-1%
CS(=O)(=O)c1ccc2nc(NC(=O)c3cc4ccccc4o3)sc2c1	-1	2%	-6	0%	-5%	-3%
COc1ccc(CN=C2NN=C(c3ccccc3)CS2)cc1	48*	1%[11.5 µM]	101*	-5%	-1%	-20%
Cc1ccccc1-n1c(CSC(=N)N)nc2ccccc2c1=O	-3	-6%	7	-9%	-15%	2%
COc1cccc(-n2c(=O)n(Cc3ccccc3)c(=O)c3[nH]cnc32)c1C	8	1%	15	12%	-22%	10%
CN(C)c1ncc2nc(-c3cccs3)c(=O)n(C)c2n1	.	.	.	.	6%	.
Cc1noc(C)c1COc1cccc(C(=O)Nc2ccc3c(c2)OCO3)c1	28*	0%	61*	-2%	3%	-1%

Source: PubChem (National Center for Advancing Translational Sciences (NCATS))
